Out of some 310,000 compounds screened, about 14,000 (4.5%) showed an effect of 50% or more. Effects have a minus sign here. Only a selection was taken, and strong results are over-represented in it overall.
What follows are compounds tested against human ether-à-go-go-related gene (hERG) potassium channel (human, UniProt Q12809) (assay: primary screen, population patch clamp on CHO cells stably expressing hERG; higher = less effect of the substance).
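Also: peak tail current of the secondary pulse compared with the same well before compound.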

Chain of human ether-à-go-go-related gene (hERG) potassium channel (Q12809 whole entry, looked up): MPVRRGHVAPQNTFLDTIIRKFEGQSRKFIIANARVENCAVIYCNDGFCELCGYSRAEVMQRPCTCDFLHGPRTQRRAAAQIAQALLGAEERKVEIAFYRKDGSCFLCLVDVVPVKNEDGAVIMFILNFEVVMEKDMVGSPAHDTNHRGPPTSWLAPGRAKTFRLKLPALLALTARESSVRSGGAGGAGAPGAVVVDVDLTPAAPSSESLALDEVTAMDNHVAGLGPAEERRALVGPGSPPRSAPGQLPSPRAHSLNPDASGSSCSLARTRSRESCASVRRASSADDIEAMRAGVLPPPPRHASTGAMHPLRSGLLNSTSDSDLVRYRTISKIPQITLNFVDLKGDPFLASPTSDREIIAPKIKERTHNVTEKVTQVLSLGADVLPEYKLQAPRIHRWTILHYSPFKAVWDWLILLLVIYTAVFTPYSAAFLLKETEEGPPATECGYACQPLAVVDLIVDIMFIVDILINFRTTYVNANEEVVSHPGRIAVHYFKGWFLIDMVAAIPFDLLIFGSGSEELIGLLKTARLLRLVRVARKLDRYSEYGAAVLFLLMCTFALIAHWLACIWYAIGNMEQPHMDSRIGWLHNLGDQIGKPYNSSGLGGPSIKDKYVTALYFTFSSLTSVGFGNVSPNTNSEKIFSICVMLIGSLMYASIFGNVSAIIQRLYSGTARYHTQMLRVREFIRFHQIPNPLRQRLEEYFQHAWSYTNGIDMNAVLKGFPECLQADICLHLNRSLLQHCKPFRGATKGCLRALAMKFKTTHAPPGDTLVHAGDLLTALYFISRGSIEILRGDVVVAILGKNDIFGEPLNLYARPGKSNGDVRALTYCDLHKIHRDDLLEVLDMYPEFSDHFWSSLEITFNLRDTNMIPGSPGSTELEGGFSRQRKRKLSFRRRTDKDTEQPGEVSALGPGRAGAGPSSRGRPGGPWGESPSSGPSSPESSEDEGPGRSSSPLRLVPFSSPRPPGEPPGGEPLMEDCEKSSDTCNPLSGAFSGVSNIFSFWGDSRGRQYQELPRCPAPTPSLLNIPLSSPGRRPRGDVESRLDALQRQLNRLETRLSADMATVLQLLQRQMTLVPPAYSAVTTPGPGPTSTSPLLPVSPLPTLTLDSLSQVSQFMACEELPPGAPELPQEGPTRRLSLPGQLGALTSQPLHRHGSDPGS

Row | SMILES | hERG current change (%, negative = inhibition) at 10uM
1 | Cc1ccc(OCC(=O)NN2C(=O)c3ccccc3C2=O)c(C)c1 | 6.34%
2 | CCCCN(CCCC)CCNC(=O)c1cn(CC)c2ccc(S(=O)(=O)N3CCc4ccccc4C3)cc2c1=O | -78.8%
3 | C[C@H](N)C(=O)N1CCC(C(=O)N[C@@H](Cc2ccccc2)C(=O)Nc2ccc(F)cc2)CC1 | -5.88%
4 | Cc1ccc(OCC(=O)N2CCC3(CC2)CC(=O)c2ccccc2O3)cc1 | -73.3%
5 | COC(=O)CSc1nc2c(c(=O)n(C)c(=O)n2C)n1CCC(C)C | -5.54%
6 | Cc1cccc(NC(=S)NC2CCCC2)c1 | 0.919%
7 | COc1ncnc(-c2ccccc2)c1-c1ccccc1 | 1.86%
8 | CC(=O)c1ccc(S(=O)(=O)N2CCN(C(=O)CSc3ccc(F)cc3)CC2)cc1 | 11.7%
9 | Cc1cccc(OCC(O)CN2CCNCC2)c1.Cl (centres unmarked) | 26.5%
10 | O=C(Nc1ccccn1)C1(c2ccccc2)CCCC1 | -3.92%
11 | O=C(NC1CC1)C1CCN(C2CCN(Cc3ccccc3C(F)(F)F)CC2)CC1 | -53.1%
12 | CCn1c(C)c(C(C)=O)c(N2CCN(c3cccc(Cl)c3)CC2)nc1=S | -27.6%
13 | CC(=O)Nc1cccc(-c2nnc3c4ccccc4c(C)nn23)c1 | -0.564%
14 | Cc1ccc(C)c(NC(=S)NCc2ccccc2)c1 | 13.8%
15 | COc1ccc(C2=NOC(Cn3nc(C(=O)NCc4ccc(C)cc4)cc3-c3ccccc3)C2)cc1 (centres unmarked) | 2.68%
16 | COCCCn1c(SCC(=O)Nc2ccc3c(c2)OCCO3)nnc1-c1ccoc1C | -5.98%
17 | COc1ccc(-n2c(CN3CCN(c4ccccn4)CC3)nc3ccc([N+](=O)[O-])cc3c2=O)c(OC)c1 | -55.5%
18 | C=CCN(CC=C)C(=S)NC(=O)/C=C/c1ccc(C)cc1 | 8.14%
19 | CCc1ccc(C(=O)COC(=O)CNC(=O)Cc2ccccc2)cc1 | 0.382%

Row | SMILES | hERG current change (%, negative = inhibition) at 10uM
20 | CN(C)CCCN(C(=O)c1sc2ccccc2c1Cl)c1nc2c(F)cccc2s1.Cl | -61.9%
21 | Cl.ClCCN1CCN(c2ccnc3cc(Cl)ccc23)CC1 | -20.8%
22 | Cn1c(O)c(N=Nc2ccc(S(=O)(=O)N3CCOCC3)cc2)c(=O)n(C)c1=O | 10.8%
23 | c1ccc(CN2CCc3nc4ccccc4cc3C2)cc1 | -4.62%
24 | CC(=O)Nc1nc(C)c(CCCOc2ccc([N+](=O)[O-])cc2)c(=O)[nH]1 | 0.762%
25 | CC/C(=N/NC(=O)CCC(=O)Nc1ccccc1OC)c1ccccc1 | -1.67%
26 | Cc1ccc(S(=O)(=O)N2CCCCC2)c2nsnc12 | -54.9%
27 | CC(C)Nc1nc(-c2ccccc2)nc(-n2ccnc2)n1 | -0.0673%
28 | CCn1cc(CN2CCC(n3nccc3NC(=O)c3ccc(OC)cc3)CC2)cn1 | -4.16%
29 | O=C(NC(=O)N1CCN(c2ccc([N+](=O)[O-])cn2)CC1)c1ccccc1F | -24.5%
30 | O=C(CCc1ccccc1)NNC(=O)Cc1ccc(Cl)cc1 | 13.1%
31 | COc1ccc(C(=O)c2c3ccc([N+](=O)[O-])cc3[n+]([O-])n2CCC[NH3+])cc1.[Cl-] | -47.4%
32 | CCN(CC)P(=O)(c1n(CC)cc[n+]1CC)N(CC)CC.[I-] | 15.1%
33 | OC(COc1ccccc1)Cn1c2ccccc2c2ccccc21 (centres unmarked) | 6%
34 | O=C(N/N=C\c1cccc(Cl)c1)c1ccc(Cn2cccn2)o1 | -71.2%
35 | CC(=O)N(CC(=O)O)c1ccccc1 | 10.5%
36 | O=C(Nc1ccc(C(=O)N2CCC(O)(c3ccc(Cl)c(C(F)(F)F)c3)CC2)cc1)c1ccc(Br)o1 | 8.21%
37 | COc1ccc(S(=O)(=O)N2CCN(CCC(=O)Nc3ccccc3F)CC2)cc1 | -0.0172%
38 | CC(C)Oc1c(Cl)cc(CNC(C)(C)CO)cc1Cl | 0.775%

Row | SMILES | hERG current change (%, negative = inhibition) at 10uM
39 | Brc1ccc2ncnc(NCc3ccco3)c2c1 | -39.5%
40 | CCOC(=O)c1ccc2c(c1)n(CC)c(/C=C/Nc1ccccc1)[n+]2CC.[I-] | -80%
41 | CN1CCN(CC(O)COCc2ccc3c(c2)OCO3)CC1.Cl (centres unmarked) | 6.52%
42 | Cc1cccc(CN2CCN(CCCc3ccccc3)CC2)c1.O=C(O)C(=O)O | -75.4%
43 | CC(=O)c1cc(F)c(N2CCN(c3ccc([N+](=O)[O-])cc3F)CC2)cc1C | -12.3%
44 | O=C(Nc1nccs1)c1ccc(Br)cc1 | 12.1%
45 | CCCCn1c(=N)c(S(=O)(=O)c2ccc(Br)cc2)cc2c(=O)n3cccc(C)c3nc21 | 13%
46 | COc1cc2nc(N(CCN(C)C)C(=O)c3ccc(S(=O)(=O)N(C)CC4CCCO4)cc3)sc2cc1OC.Cl (centres unmarked) | -9.01%
47 | O=C(CN1CCCC1)N1CCCc2c1c(=O)oc1ccc(OCc3ccccc3)cc21 | -65.6%
48 | Clc1ccc(OCc2nnc(SCc3nc4ccccc4[nH]3)n2Cc2ccco2)cc1 | -36%
49 | COc1ccccc1CCNC(=O)CN1C(=O)c2ccccc2S1(=O)=O | 2.11%
50 | Cc1cc(O)c(C(C[N+](=O)[O-])c2ccc(Cl)cc2Cl)c(=O)o1 (centres unmarked) | 6.51%
51 | O=C(Cc1ccccc1)NN1C(=O)c2ccccc2C1=O | -9.37%
52 | C[C@]12CC[C@@H]3c4cc(O)c(O)cc4CC[C@H]3[C@@H]1CC[C@@H]2O | 24.1%
53 | S=c1nc(NCCc2ccccc2Cl)c2ccccc2[nH]1 | 20%
54 | O=C(/C=C/c1ccc(Cl)cc1)N(Cc1cccs1)C1CCS(=O)(=O)C1 (centres unmarked) | -72.8%
55 | CC(C)OC(=O)CSc1nnc(-c2ccc(Cl)cc2Cl)o1 | -7.24%
56 | COc1cc(C2(c3ccc(O)c(OC)c3)C(=O)N(C)c3ccc(C)cc32)ccc1O | -19%

Reference: article PMC4336329 (PLoS ONE, 2015)
